Source: PubChem (National Center for Advancing Translational Sciences (NCATS))
Hits are enriched below; roughly 21% of the tested compounds scored in any of these assays.
Shiga toxin inh: inhibitors of Shiga toxin in Vero cells | Vero cells, Shiga toxin protein synthesis inhibition reporter | actives 9.2% (n = 290,000) | inhibition, % at 38.7 µM; in the data active = inhibition mostly above about 28%, no sharp cut-off; inactive = mostly below about 43%; note: 0% is about no effect
Pf growth 96h: inhibits malaria parasite growth, 96 h | P. falciparum luciferase reporter growth, 96 h | Potency, µM (top dose mostly 28.7 µM), without a hit: at the highest dose activity change, negative = inhibition, usual class: inhibitors | actives 6.9% (n = 320,000) | AID 504834; note: potency is the fitted concentration of half-maximal effect; % is set by controls: 0 for no effect and ±100 for the full control effect
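P. falciparum expressing integrated firefly luciferase grown in erythrocytes (2% hematocrit, 0.05% parasitemia final) with compounds for 96 hours at 37 C, 5% CO2. Growth inhibition read as loss of luminescence after adding luciferase detection reagent.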
HCV inhibitor: inhibitors of hepatitis C virus infection. Huh7.5.1 HCVcc-Cre infection, luciferase reporter, 44 h. actives 3.4% (n = 340,000). Potency, µM (doses to about 41.8 µM), for inactives: top-dose activity change, negative = inhibition, hits mostly inhibitors; note: potency is the fitted concentration of half-maximal effect; % is set by controls: 0 for no effect and ±100 for the full control effect
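Cells seeded at 1,000/well and cultured 4 h, then compounds added followed by HCVcc-Cre virus (~0.5 moi). After 44 h further culture, luciferase substrate was added, plates held 15 min at room temperature, and luminescence read for 15 sec.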
Pf growth 48h: inhibits P. falciparum growth in the first generation, 48 h | P. falciparum luciferase growth in erythrocytes, 48 h | Potency, µM (titrated, usually from 28.7 µM), inactives show at the top dose activity change, negative = inhibition, actives largely listed as inhibitors | actives 5.9% (n = 310,000) | AID 504832; note: potency is the fitted concentration of half-maximal effect; % is set by controls: 0 for no effect and ±100 for the full control effect
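Luciferase-expressing P. falciparum in infected erythrocytes (2% hematocrit, 0.1% parasitemia final) in RPMI 1640/0.5% Albumax were exposed to compound for 48 hours at 37 C, 5% CO2; growth read as luminescence.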
CHX counter: affects cycloheximide protein synthesis inhibition readout, counter-screen; max response, %; cell reporter, cycloheximide protein synthesis inhibition counterscreen; actives 12% (n = 300,000); AID 2314; in the data active = max response mostly above about 13%, no sharp cut-off; inactive = mostly below about 14%; note: read at 38.3 µM for the half of the compounds with a filed dose; 0% is about no effect
HCMV antiviral: blocks human cytomegalovirus replication. HFF cells, HCMV-luciferase reporter, 72 h; active compounds read low. activity change, negative = inhibition, % at 57.5 µM. actives 4.5% (n = 410,000). AID 1259415; in the data active = activity change below about -60%; inconclusive = no clear call, values can overlap the other calls; inactive = above about -39%; note: % is set by controls: 0 for no effect and ±100 for the full control effect
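Luciferase read-out from HCMV-luciferase-infected HFFs (MOI 1 PFU/cell) 72 h post infection at 37C; compounds added after 16 h cell attachment; activity normalized between buffer-only basal and Salinomycin (10uM) inhibitor controls.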
An asterisk follows results filed as active; i = inactive; ? = inconclusive; / = no result shown; [ ] = dose if it differs, or a comment. Unless noted, calls come from the whole dose curve; as a rule, active = well fitted inhibition curve with a large enough effect; inconclusive = small, poorly fitted or top-dose-only effect, or another doubt; inactive = no such curve, though single readings can be large or run the other way.

SMILES	Shiga toxin inh	Pf growth 96h	HCV inhibitor	Pf growth 48h	CHX counter	HCMV antiviral
COc1cccc(Cc2nc3ccccc3nc2SCC(=O)NCCc2ccccc2)c1	/	/	/	/	/	-21
CCc1ccc2nc(N3CCC(C(=O)N4CCC5(CC4)OCCO5)CC3)sc2c1	131*	?	11µM*	60%	58*	?
C/C(=N\O)c1oc2ccc3c(C)cc(=O)oc3c2c1C	-10	26%	-6%	13%	0	-63*
COc1ccc(-n2cc3ccc([N+](=O)[O-])cc3n2)cc1	115*	0%	?	161%	37*	-96*
CCCN(CCC)C(=O)CSc1nnc2cc(C)c3ccccc3n12	/	/	/	/	/	0
N/C(=N\OC(=O)c1cccc(Br)c1)c1ccccc1	59*	41%	11µM*	62%	27*	264
CC(C)c1ccc2c(c1)C(c1cccs1)=NNC(c1ccncc1)=N2	76*	18%	0%	?	22*	-38
CCOC(=O)N/N=C\c1ccc(OC/C=C/c2ccccc2)c(OC)c1	22	50%	-16%	1.9µM*	12	?
CN(c1ccccc1)S(=O)(=O)c1ccc(C(=O)OCC(=O)NC(N)=O)cc1	-6	0%	9%	-4%	0	-21
C=CCOc1c(Cl)cc(CNc2ccc(N(C)C)cc2)cc1OC	85	?	?	?	42*	?
O=C(O)CC1Oc2ccc(Cl)cc2NC1=O (stereo unspecified)	4	5.2µM*	4%	11%	-4	17
O=C(Nc1nc2ccccc2[nH]1)c1cccc(F)c1	58*	-55%	-5%	2%	24*	-7
CC(=O)c1cccc(NC(=S)N2CCN(S(=O)(=O)c3ccccc3)CC2)c1	50	4.1µM*	/	?	9.7*	-24
CCOc1ccc(NC(=O)CNC(=O)Cc2ccccc2)cc1	2	39%	6%	2%	-3	-7
CCn1ncc(Br)c1C(=O)Nc1cc(C)on1	4	3%	14%	-2%	-2	-6
COc1ccc([C@H]2[C@H](C(=O)C(C)(C)C)N3N=Cc4ccccc4C3[C@]23N=C(c2ccccc2)OC3=O)cc1 (stereo partly specified)	29	9.3µM*	-14%	13µM*	11	26
NCc1nc(-c2ccc(Cl)cc2)no1	9	12%	-9%	15%	13	29
O=C(CCCN1C(=O)c2cccc3cccc(c23)C1=O)NC1CCS(=O)(=O)C1 (stereo unspecified)	44	12µM*	6%	?	19	-10
BrC(=C\c1ccccc1)/C=N/N1CCN(c2ccccc2)CC1	46	22%	-15%	30%	14	-8
COC(=O)c1coc(-c2ccc(C)cc2)c1C(=O)OC	66*	120%	-6%	33%	39*	-22
CC(C)CCNC(=O)C(=O)Nc1ccccc1	162*	-14%	-1%	i	45*	42
CSCCC(NC(=O)c1ccccc1Br)C(=O)NNC(=O)c1cc(C)oc1C (stereo unspecified)	/	/	-14%	/	/	-63*
CC(C)CCNC(=O)[C@H](CC(C)C)NC(=O)[C@H]1O[C@@H]1C(=O)O	-3	2.1µM*	1%[8.37 µM]	3.7µM*	-2	/
CN(C)S(=O)(=O)c1ccc(Cl)c(NC(=O)COC(=O)/C=C/c2cnc3ccccc3n2)c1	36	32%	10%	-5%	11	8
COCc1c(C(=O)N(C)Cc2ccccc2N2CCCC2)oc2ccccc12	/	9.3µM*	?	?	/	?
SMILES	Shiga toxin inh	Pf growth 96h	HCV inhibitor	Pf growth 48h	CHX counter	HCMV antiviral
CN(C(=S)Nc1ccccc1F)C1(c2ccccc2Cl)CCCCC1=O (stereo unspecified)	-10	?	-5%	10µM*	-2	-32
O=c1cc(-c2ccccc2)cc(-c2ccccc2)n1O	/	?	?	13µM*	/	-16
Cn1c(NCc2ccccc2F)nc2ccccc21	/	/	/	/	/	96
COc1ccc(CNC(=O)Cn2cc([N+](=O)[O-])cn2)cc1	/	/	12%	/	/	23
O=C(CCSCc1cccc(F)c1)NCCc1ccccc1	43	0%	5%	5%[0.00184 µM]	12	34
O=C(Cc1ccccc1)NC1c2ccccc2-c2ccccc21	-2	?	-1%	14%	-3	-35
Cc1ccc(C(=O)NC2CCCCNC2=O)cc1 (stereo unspecified)	94*	33%	28%	38%	29*	107
c1ccc2c(c1)NC1(CCCC1)n1c-2nc2ccccc21	92*	18%	11µM*	33%	27*	-28
COc1ccc(/C=C/C(=O)NCCc2ccc(OC)c(OC)c2)cc1	-8	-24%	-1%	?	1	-16
COc1cc(OC)cc(-n2nnc(-c3nc(-c4ccccc4Cl)no3)c2N)c1	/	/	/	/	/	23
CCOC(=O)C1CCN(C(=O)c2cc(S(=O)(=O)N3CCOCC3)ccc2C)CC1	/	-23%	11%	1%	/	-2
C/C(=N\OCC(=O)NC(C)C)c1cccs1	-4	37%	10%	11%	12	19
O=C(NCc1cccnc1)c1cccc(NS(=O)(=O)c2ccc(Br)cc2)c1	/	23%	13µM*	3%	/	-38
Cc1cc(NC(=O)CN2CC(C)OC(C)C2)n(-c2nc3ccccc3s2)n1 (stereo unspecified)	-8	17%[5.75 µM]	-9%	23%	-7	/
COc1cc(NC(=O)C2CCN(C(=O)c3sc4nc[nH]c(=O)c4c3C)CC2)cc(OC)c1OC	/	/	/	/	/	29
O=C(c1ccc([N+](=O)[O-])o1)N1CCOCC1	-3	3.3µM*	0%	?	10	-1
C/C(=N\N(Cc1ccccc1)c1ccccc1)c1ccncc1	-5	?	6%	7%	10	?
Cc1cccc(C2c3[nH]c4ccccc4c3CCN2C(=O)c2cc(CC(C)C)[nH]c(=O)n2)n1 (stereo unspecified)	15	?	-6%	?	-2	2
Cc1cc(C)n2nc(SCc3nnc(-c4ccccc4Br)o3)nc2n1	-11	?	-15%	?	-2	66
COC(=O)[C@@]1(Cc2ccc(OC)cc2)[C@@H]2C(=CC(=O)[C@H]2CC(=O)C(=O)N(C)C)CN1C(=O)c1ccccc1	-18	9.3µM*	13µM*	15µM*	-5	-80*
O=C(CN1CCCCC1)N1c2ccccc2Oc2ccccc21	-17	?	-4%	-19%	-2	-3
Cc1ccc(Nc2c(-c3ccc(N4CCOCC4)cc3)nc3ccc(C)cn23)cc1	/	/	/	/	/	2
